High-throughput results from PubChem.
Only some compounds are listed: those with a hit (about 8.1% of all), similar ones and a draw of the others.
KB-V1 MDR tox: qHTS assay for MDR1-selective chemotherapeutics: Primary screen using the drug-selected MDR subline cells KB-V1; KB-V1 MDR cells viability, CellTiter-Glo, 72 h; Potency, µM (top dose mostly 46.1 µM), actives largely listed as cytotoxic; 400,000 compounds, 3.4% hits; AID 1347076, 2019; also: % is scaled to controls: 0 for no effect and ±100 for the full control effect; nearly all actives have a fitted effect of over 60% in size
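Cytotoxicity via CellTiter-Glo luminescence after 72 h compound exposure at 37 degrees C. Cells: drug-selected KB-V1 line, DMEM phenol-red free plus 10% FBS. Compounds tested at multiple concentrations; normalized data fitted to concentration-effect curves.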
SW480 rereplic: A quantitative high throughput screen for small molecules that induce DNA re-replication in SW480 colon adenocarcinoma cells; SW480 DNA re-replication, Hoechst DNA content imaging, 48 h; Potency, µM (series often up to 46.1 µM), inactives show at the top dose re-replication activation, actives largely listed as activators; 340,000 compounds, 1.8% hits; also: % of control where 0% means no effect; nearly all actives have a fitted effect of over 55% in size
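Hoechst fluorescence of nuclei (405 nm excitation, 500-530 nm emission) measured by plate-scanning imager after 48 hr compound exposure at 37 C; re-replication scored as increased number of nuclei with elevated intensity.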
KB-3-1 cytotox: qHTS assay for MDR1-selective chemotherapeutics: Primary screen using the parental adenocarcinoma cell KB-3-1. 400,000 compounds, 1.4% hits. Potency, µM (series often up to 46.1 µM), hits mostly cytotoxic. KB-3-1 viability, CellTiter-Glo ATP luminescence, 72 h; also: % is scaled to controls: 0 for no effect and ±100 for the full control effect; nearly all actives have a fitted effect of over 60% in size
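KB-3-1 parental drug-naive adenocarcinoma cells in DMEM/10% FBS, incubated 72 h at 37 C with pin-transferred compounds across a concentration series. Viability by CellTiter-Glo luminescence; concentration-response curves fitted after normalization.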
MCF10A rereplic: A quantitative high throughput screen for small molecules that induce DNA re-replication in MCF 10a normal breast cells. 350,000 compounds, 2.9% hits. Potency, µM (titrated, usually from 46.1 µM), without a hit: at the top dose activity, positive = re-replication, actives largely listed as activators. MCF 10A DNA re-replication, Hoechst nuclear intensity, 48 h; also: % of control where 0% means no effect; nearly all actives have a fitted effect of over 50% in size
ELG1 repair inh: qHTS screen for small molecules that inhibit ELG1-dependent DNA repair in human embryonic kidney (HEK293T) cells expressing luciferase-tagged ELG1 | HEK293T ELG1-luciferase reporter, luminescence, 16 h; DNA damage induced by 5-fluorouridine | Potency, µM (series often up to 46.1 µM), inactives show at the top dose activity change, negative = inhibition, actives largely listed as inhibitors | 330,000 compounds, 2.3% hits | AID 504467, 2011; also: % is scaled to controls: 0 for no effect and ±100 for the full control effect; nearly all actives have a fitted effect of over 55% in size
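Luminescence from the luciferase reporter, measured 30 min after ONE-Glo reagent at room temperature, was the read-out. Beforehand, 2,000 cells per well were exposed for 16 hr at 37 °C to 5-fluorouridine together with compound or vehicle.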
* marks the source's active call; other numbers are inactive results; i = inactive; ? = inconclusive; · = no result shown; [ ] = dose if it differs, or a comment. Calls follow the shape of the dose curve; as a rule, active = well fitted curve in the direction sought with a large enough effect; inconclusive = small, poorly fitted or top-dose-only effect, or another doubt; inactive = no such curve, though single readings can be large; an effect the other way counts as inactive or inconclusive. Potency is read from the fitted curve at half-maximal effect.

SMILES | KB-V1 MDR tox | SW480 rereplic | KB-3-1 cytotox | MCF10A rereplic | ELG1 repair inh
CCOc1ccc(C(=O)/C=C/c2ccc(OC)c(OC)c2)cc1 | ? | ? | i | ? | -1%
NNc1ccc2nnc(C(F)(F)C(F)(F)C(F)(F)F)n2n1 | ? | 2% | i | 0% | -2%
COCc1c(Br)c(C)nc(OCC(=O)N/N=C/c2ccc(C)o2)c1C#N | ? | 8% | i | 0.73µM* | -1%
CC(C)N(C(=O)Cn1cc(SCC(=O)NCc2ccco2)c2ccccc21)C(C)C | ? | -1% | i | 0% | -17%
CCOC(=O)c1sc(NC(=O)c2ccccc2)cc1C | i | 11% | i | 13% | ?
Oc1c(I)cc(I)c2cccnc12 | ? | ? | i | ? | -2%
Cn1ccc(NC(=O)c2ccc(Cl)cc2Cl)n1 | i | -17% | ? | -8% | ?
Cc1c(NC(=O)Nc2c(Cl)cccc2Cl)c(=O)n(-c2ccccc2)n1C | i | 19% | i | 10% | -13%
COc1ccc(-n2c(-c3ccc(Br)cc3)c[n+]3c2CCC3)cc1 | i | 2% | 4.1µM* | ? | 1.8µM*
Cc1ccccc1NC(=O)Cc1nc(COC(=O)c2cccc(O)c2)cs1 | ? | 18% | i | -1% | -5%
CCOC(=O)c1c(NC(=O)CSc2nnc(-c3ccccc3)o2)sc(C(C)=O)c1C | ? | 2% | i | 16% | ?
C#CC[N+](C)(C)CC#Cc1ccc(C)cc1 | i | -14% | 12µM* | 6% | 8%
COc1ccccc1NC(=O)N(Cc1ccco1)Cc1cc2cccc(C)c2[nH]c1=O | i | 13% | ? | ? | ?
Cc1cc(C)n(-c2ccc(C(=O)Nc3cccc([N+](=O)[O-])c3)cc2)n1 | ? | -2% | i | 2% | ?
O=c1[nH]c(-c2ccccc2)nc2sc(-c3ccccc3)cc12 | ? | 2.9µM* | ? | 10µM* | ?
COc1ccccc1C(=O)Nc1ccc2c(c1)CCCN2C(=O)c1ccccc1 | ? | 22% | 18µM* | 3% | ?
COc1ccc(Cc2noc(CN3CCN(Cc4cccc(Cl)c4)CC3)n2)cc1OC | ? | -7% | i | 0% | 23µM*
CCC(C)n1c(NC(=O)c2ccccc2)c(C#N)c2nc3ccccc3nc21 (stereo unspecified) | ? | 5.2µM* | ? | 1.3µM* | ?
O=c1c2c(-c3ccc(Cl)cc3)csc2nc2n1CCC2 | 18µM* | 8% | i | 11% | -3%
CN1c2ccccc2C(O)=C(C(=S)Nc2ccc(F)c(Cl)c2)S1(=O)=O | 16µM* | 2% | 16µM* | ? | -25%
COc1cc(-c2nnn(CC(=O)Nc3ccc(OC(F)(F)F)cc3)n2)cc(OC)c1OC | i | · | i | · | ·
c1ccc(Cn2nnnc2C(c2ccccc2)N2CCN(c3nc4ccccc4s3)CC2)cc1 (stereo unspecified) | i | -8% | i | -17% | 15%
CSc1ccc(/C=C(\NC(=O)c2ccccc2)C(=O)NN)cc1 | i | 1% | i | -20% | 0%
Cc1ccc(C2C(C(=O)c3cc4ccccc4o3)=C(O)C(=O)N2CCN2CCOCC2)cc1 (stereo unspecified) | i | -1% | i | 21µM* | -3%
CCc1ccc(NC(=O)Nc2c(C)n(C)n(-c3ccccc3)c2=O)cc1 | i | -13% | i | -4% | -6%
SMILES | KB-V1 MDR tox | SW480 rereplic | KB-3-1 cytotox | MCF10A rereplic | ELG1 repair inh
O=C(NCCc1c[nH]c2ccccc12)C(=O)NCC1OCCCN1S(=O)(=O)c1cc(F)ccc1F (stereo unspecified) | i | -22% | i | 23% | 21µM*
O=c1c2c(nc3c(-c4ccc(Cl)cc4)c[nH]n13)CCCC2 | i | 19%[9.22 µM] | ? | 2% | 10µM*
Oc1cccc2c(CC(O)c3c[nH]c4ccccc34)ccnc12 (stereo unspecified) | ? | · | 0.73µM* | · | ·
COC(=O)c1cn(NC(=O)Cc2ccc(Cl)cc2)c(=O)c2ccccc12 | 21µM* | -38% | i | ? | -8%
CC(C)(C)C(=O)/C=c1\[nH]c(=O)/c(=C\c2ccccc2F)s1 | i | -41%[1.84 µM] | i | 0% | -19%
O=C(NNS(=O)(=O)c1ccc(F)cc1)c1cnn(-c2ccccc2)c1C(F)(F)F | i | 23% | i | 1% | ?
Cc1ccn2c(Nc3ccccc3)c(-c3ccccn3)nc2c1 | ? | ? | ? | 16µM* | ?
CC(C)c1ccc(-c2noc(C3CCCN(C(=O)c4ccc(F)cc4F)C3)n2)cc1 (stereo unspecified) | ? | ? | ? | 12µM* | 25%
Cc1ccc(/C=N/NC(=O)c2cc(C)oc2C)cc1 | ? | 4.6µM* | ? | ? | ?
O=C(CSc1ccccc1)Nc1ccccc1C(=O)N1CCCC1 | i | -14% | i | 6% | ?
O=C(Nc1ccc2oc(-c3ccccc3)nc2c1)c1ccc2c(c1)OCCO2 | 8.2µM* | ? | ? | 21µM* | ?
COc1ccc(C(=O)NC2CCCc3ccccc32)cc1OC1CCN(C(C)=O)CC1 (stereo unspecified) | i | -4% | i | -5% | -13%
CCOC(=O)c1noc2nc(C)n(Cc3ccc([N+](=O)[O-])cc3)c(=O)c12 | ? | · | i | · | ·
Cc1c(C(=O)O)[nH]c2c1C(=O)CC(c1ccc(C(C)(C)C)cc1)C2 (stereo unspecified) | i | -5% | i | 1% | ?
